Rows were chosen to be rich in hits. Some 1.1% of all compounds tested hit in one or more screens of this group.
TrxR1 inh: qHTS Assay for Inhibitors of Mammalian Selenoprotein Thioredoxin Reductase 1 (TrxR1): qHTS | recombinant rTrxR1, NADPH fluorescence consumption, selenite substrate | Potency, µM (series often up to 114 µM), for the others: at the top dose activity change, negative = inhibition, most hits filed as inhibitors | actives 1% (n = 390,000) | AID 588453, 2011; also: potency is read from the fitted curve at half-maximal effect; nearly all actives have a fitted effect of over 65% in size
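Rat TrxR1 (90 nM in the dispensed reagent) was pre-reduced with 400 uM NADPH for 5 min at room temperature, then incubated with compound for 15 min. After 400 uM selenite was added, NADPH fluorescence (Ex 340/Em 450 nm) was followed for 8 min.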
Integrin act MD: qHTS for Activators of Integrin-Mediated Alleviation for Muscular Dystrophy | alpha7betagal myoblasts, beta-gal FDG fluorescence, 48 h | Potency, µM (top dose mostly 38.3 µM), without a hit: at the top dose activation, usual class: activators | actives 0.064% (n = 350,000) | AID 624291, 2012;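 also: potency is read from the fitted curve at half-maximal effect; 100% = response of the positive control SU9516; nearly all actives have a fitted effect of over 60% in size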
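alpha7betagal+/- myoblasts (passage 13, 250/well) treated 48 h at 37C with compounds at 1:260 dilution of DMSO stock. Lysed, then beta-galactosidase activity read as FDG fluorescence (ex 480/em 540) after 30 min, with pre-read for autofluorescence.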
LDHA inh: qHTS assay for inhibitors of human lactate dehydrogenase | purified LDHA, NADH/diaphorase-resazurin fluorescence; active compounds read low | activity change, % (values are at about 110 or 230 µM) | actives 0.15% (n = 480,000) | AID 1347041, 2019; in the data active = activity change below about -30%; inconclusive = mostly about -25% to -30%;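 also: plate controls were DMSO wells for no effect and wells without enzyme for full effect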
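Enzyme activity of human lactate dehydrogenase 5 (2 nM; 0.06 mM NADH, 0.2 mM pyruvate, 5 min, RT) is measured via a resazurin/diaphorase fluorescence readout of residual NADH.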
GALK inh: qHTS Assay for Inhibitors of Human Galactokinase (GALK). Purified GALK, Kinase-Glo residual ATP luminescence. Potency, µM (highest dose often 57.5 µM), without a hit: at the top dose activity change, negative = inhibition, hits mostly inhibitors. actives 0.007% (n = 270,000). AID 1868, 2009; also: potency is read from the fitted curve at half-maximal effect
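5 nM enzyme, 35 uM ATP, 100 uM galactose, 20 mM HEPES pH8.0, 5 mM MgCl2; 1 h RT; residual ATP by Kinase-Glo Plus luminescence, qHTS format.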
TrxR1 substrate: qHTS Assay for Substrates of Mammalian Selenoprotein Thioredoxin Reductase 1 (TrxR1): qHTS | purified TrxR1 substrate turnover, NADPH consumption readout | Potency, µM (top dose mostly 114 µM), for the others: top-dose activity change, negative = substrate turnover | actives 0.01% (n = 390,000) | Thioredoxin reductase 1, cytoplasmic (Rattus norvegicus), O89049; also: potency is read from the fitted curve at half-maximal effect; nearly all actives have a fitted effect of over 50% in size
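Rat TrxR1, dispensed at 90 nM, was prereduced with 400 uM NADPH (final) for 5 min at ~22 deg C, then incubated with compound 15 min before 400 uM selenite. A first-read NADPH fluorescence drop versus no-compound background flagged substrates.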
PI4K2A block: qHTS for small molecular inhibitors of PI4K2A; purified PI4K2A, ADP-Glo luminescence, 1 h; active compounds read low; activity change, negative = inhibition, % at 76.9 µM; actives 0.13% (n = 420,000); in the data active = activity change below about -50%; inconclusive = mostly about -30% to -49%;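 also: -100% = wells without enzyme as full effect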
Target sequence (Q9BTU6 whole entry, looked up): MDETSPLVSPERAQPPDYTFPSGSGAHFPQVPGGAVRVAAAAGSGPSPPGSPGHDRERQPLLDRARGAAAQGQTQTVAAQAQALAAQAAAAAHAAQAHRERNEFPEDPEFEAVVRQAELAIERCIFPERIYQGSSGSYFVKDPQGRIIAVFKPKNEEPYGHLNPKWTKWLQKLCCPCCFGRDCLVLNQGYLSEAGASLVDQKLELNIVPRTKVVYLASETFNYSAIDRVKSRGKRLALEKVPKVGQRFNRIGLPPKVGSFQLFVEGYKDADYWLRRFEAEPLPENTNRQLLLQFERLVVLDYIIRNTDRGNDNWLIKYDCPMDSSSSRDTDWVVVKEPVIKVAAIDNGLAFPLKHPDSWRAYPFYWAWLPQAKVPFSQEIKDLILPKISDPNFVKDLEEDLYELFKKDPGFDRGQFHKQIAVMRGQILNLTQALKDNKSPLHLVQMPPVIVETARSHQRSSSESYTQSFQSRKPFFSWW
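In this quantitative HTS, ADP production by PI4K2A was quantified luminescently after 1 h at ambient temperature; 100 microM adenosine served as plate-quality control.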
An asterisk follows results filed as active; ? = inconclusive; . = not tested or not shown; [ ] = another dose, or the depositor's remark. Unless noted, calls follow the shape of the dose curve; as a rule, active = well fitted curve in the direction sought with a large enough effect; inconclusive = small, poorly fitted or top-dose-only effect, or another doubt; inactive = no such curve, though single readings can be large; an effect the other way counts as inactive or inconclusive. Unless noted, % is scaled to controls: 0 for no effect and ±100 for the full control effect.

SMILES | TrxR1 inh | Integrin act MD | LDHA inh | GALK inh | TrxR1 substrate | PI4K2A block
CNC(=O)CCNC(=O)c1cc(-c2ccc(OC)cc2)nc2ccccc12 | . | . | -4.1 | . | . | .
CSc1ccccc1C(=O)Nc1c(C)cc(C)cc1C | . | . | -31.8* | . | . | .
O=C(N/N=C/c1ccncc1)c1cc2ccccc2o1 | 15.0%[57.1 µM] | -0.8% | -5.1 | -0.3% | 6.8%[57.1 µM] | 0.6
O=C(NC1CCN(C(=O)c2cc(-c3ccccc3)nc3ccccc23)CC1)c1ccccc1 | . | . | -16.3 | . | . | .
CCN1CCOC(=O)C1CC(=O)Nc1cc(C)ccc1OC (stereo unspecified) | 11.2µM* | . | -4.3 | . | 5.2%[11.4 µM] | -0.7
Cc1ccc(S(=O)(=O)c2c(N)n(Cc3ccco3)c3nc4ccccc4nc23)cc1C | 11.2µM* | 3.8%[7.66 µM] | -5.1 | -1.1% | 71.1% | 2.7
CCS(=O)(=O)N1CCC(C(=O)Nc2ccc(Oc3ccccc3OC)cc2)CC1 | . | . | -3.4 | . | . | .
CC(NC(=O)c1ccccc1C(F)(F)F)C1CC2CCC1C2 (stereo unspecified) | . | . | -4.4 | . | . | .
Cn1nc(C(=O)OCC(=O)N2CCc3ccccc32)c2ccccc2c1=O | 12.2%[57.1 µM] | -3.9% | 3.9 | -3.9% | 0.1%[57.1 µM] | 5.8
COC(=O)c1ccc(C2C(C#N)=C(N)Oc3cc(O)ccc32)cc1 (stereo unspecified) | 17.8µM* | 3.5% | 0.4 | -4.5% | -3.2% | -0.9
Cc1ccc(CC(=O)NC2CCCCC2C)cc1 (stereo unspecified) | . | . | 1.0 | . | . | .
Oc1c(C(c2ccccc2)N2CCOCC2)ccc2ccccc12 (stereo unspecified) | 3.16µM* | -36.7% | 8.6 | . | -11.8% | 2.1
Cc1cc(C)c(S(=O)(=O)/N=C2/C=C(SCC(=O)O)C(=O)c3ccccc32)cc1C | ? | -65.1% | 52.6 | -0.4% | -5.6% | -53.0*
CC(=O)Oc1ccc2c(C)cc(=O)oc2c1C(=O)c1ccccc1 | 4.0%[57.1 µM] | 32.8% | -34.6* | -0.6% | 6.4%[57.1 µM] | 10.2
CCOc1ccc(-c2nnc(SCC(=O)Nc3cc(C)ccc3OC)o2)cc1 | 28.2µM* | . | -1.7 | . | -1.1% | 3.6
Cc1ccc(NC2=C([N+](=O)[O-])CS(=O)(=O)C2)cc1 | ? | 14.8% | 0.3 | 3.7% | -1.3%[57.1 µM] | -28.0
CCOC(=O)CN1C(=O)S/C(=C/c2ccc(N3CCCCC3)o2)C1=O | 50.1µM* | -24.5% | 1.0 | -0.2% | 0.2% | -0.1
CCCCOc1ccc(C(=O)CCN2CCOCC2)cc1 | 3.55µM* | -38.2% | -4.3 | 10.4% | 3.4%[57.1 µM] | 30.1
CCOC(=O)C(NC(=O)C1Cc2ccccc2C(=O)O1)C(=O)OCC (stereo unspecified) | . | . | -6.0 | . | . | .
CCc1cccc(CC)c1NC(=S)NCCc1ccc(O)c(O)c1 | 6.31µM* | 5.1% | -15.8 | 9.5% | -8.5% | 2.5
CS/C(=C\[N+](=O)[O-])Nc1ccc(F)cc1 | ? | -21.4% | 0.7 | 1.5% | -23.8%[57.1 µM] | -4.3
CCOC(=O)N(C)CC(=O)NC1CCCC1 | . | . | 11.9 | . | . | .
COc1cc(/C=c2\s/c(=C(/C#N)C(=O)N3CCCC3)n(-c3ccccc3)c2=O)ccc1O | -3.3% | -20.5% | 0.7 | 3.2% | -1.5%[57.1 µM] | 2.3
Cc1cc(C)cc(OC(=O)c2cnc(C)cn2)c1 | . | . | 0.5 | . | . | .
Cn1cnc([N+](=O)[O-])c1NC(C)(C)C | 17.0%[57.1 µM] | 19.2% | -4.6 | 1.9% | -16.5% | -5.9
SMILES | TrxR1 inh | Integrin act MD | LDHA inh | GALK inh | TrxR1 substrate | PI4K2A block
O=C(CCl)Nc1ccc(-c2ccccc2)cc1 | 11.2µM* | -84.2% | 2.8 | 1.9% | -0.2% | 16.1
COc1cc(-c2nnn(CC(=O)NC3CCS(=O)(=O)C3)n2)ccc1OCc1ccccc1 (stereo unspecified) | 13.7% | 9.8% | -0.6 | 0.0% | 10.6%[57.1 µM] | -60.2*
Cc1ccc(Cn2c(/C=C/c3ccco3)nc3ccccc32)cc1 | 6.7% | -20.2% | -4.0 | -0.4% | -1.8% | -9.2
Cc1cc(C)c2oc(-c3ccc(C)c(NC(=O)/C=C/c4ccco4)c3)nc2c1 | 3.16µM* | . | -3.5 | . | 13.1%[11.4 µM] | -3.4
CSc1cccc(NC(=O)CCc2ncc(-c3ccccc3F)o2)c1 | . | . | -12.2 | . | . | .
COc1ccc(OC)c(S(=O)(=O)N2CCN(C(=O)c3cc4c(s3)CCCCC4)CC2)c1 | . | . | 0.6 | . | . | .
COc1cc2nc(N3CCNCC3)nc(N)c2cc1OC | 79.4µM* | -52.2% | 0.0 | 0.5% | 59.2% | 2.6
CC(Sc1nc(-c2ccccc2)c(-c2ccccc2)o1)C(=O)NC1CC1 (stereo unspecified) | . | . | 2.9 | . | . | .
Cc1cccc(CS(=O)(=O)c2ncc(Cl)c(C(=O)NCc3ccc4c(c3)OCO4)n2)c1 | 5.1% | -81.6% | -3.0 | 3.1% | 19.5% | -5.1
Cc1ccc(S(=O)(=O)N/N=C/c2ccccc2O)cc1[N+](=O)[O-] | 10.5%[57.1 µM] | 15.2% | -6.7 | 4.3% | 6.5%[57.1 µM] | -1.4
O=C(C1COc2ccccc2O1)N1CCN(c2ccc([N+](=O)[O-])cc2)CC1 (stereo unspecified) | 1.41µM* | -44.1% | -3.7 | . | -2.5% | 7.9
O=C(/N=C1\NC(=O)C(F)(C(F)(F)F)S1)NC1CCCCC1 (stereo unspecified) | 25.1µM* | -27.0% | -0.6 | -1.8% | -7.3% | -15.1
CCN(CC)CCNC(=O)C1c2cc(OC)c(OC)cc2C(=O)N2CCc3ccccc3C12 (stereo unspecified) | 35.5µM* | 0.0% | -5.4 | 4.4% | 1.9% | -3.5
CN(C)CCOc1ccc(C(C)(C)c2ccccc2)cc1 | 12.3%[57.1 µM] | -17.5% | -37.8* | 11.0% | 8.4%[57.1 µM] | -1.5
Cc1ccc(-c2nc(CS(=O)(=O)CC(=O)N3CC(C)CC(C)C3)c(C)o2)cc1 (stereo unspecified) | 3.98µM* | -18.3% | -0.9 | 0.8% | 0.2%[57.1 µM] | -4.7
Cc1ccc(C(=O)/C=C/c2ccc(-c3ccc(C)cc3)o2)cc1 | 17.8µM* | 13.8% | 3.9 | 1.3% | -8.6% | -9.4
COc1cccc(CNC(=O)CN2CCCc3ccccc32)c1OC | . | . | . | . | . | -5.1
CCN=C(N/N=C/c1ccc([N+](=O)[O-])cc1)SC | -12.1% | 0.6% | -109.6* | 5.3% | -11.6% | 5.7
O=C(NCCc1ccccc1)C1CCC(=O)N1C1CCCC1 (stereo unspecified) | 5.6%[57.1 µM] | 10µM* | -0.9 | . | 7.6%[57.1 µM] | 4.9
Cc1ccccc1C(=O)N/N=C/c1sccc1C | . | . | 3.2 | . | . | .
CCNc1sc(C(C)=O)c(N)c1C#N | . | . | -34.9* | . | . | .
CCCCCC(=O)N/N=C/c1ccc([N+](=O)[O-])o1 | ? | -48.5% | 19.8 | -0.2% | 0.6% | -0.5
CCNc1ccc(Br)cc(C(=O)/C=C/c2ccc(Cl)cc2)c1=O | 35.5µM* | -38.1% | 10.5 | . | -17.7% | 3.4
